PubChem BioAssay (EPA / NIEHS)
Inconclusive results are not listed. Calls of active or inactive are those of the source. The calls were made as follows: active = hit-call score of the fitted dose curve at least 0.9, where 1 is the maximum; inconclusive = response in the unintended direction; inactive = score below 0.9.

Assays:
[1] = tested on: 5-hydroxytryptamine receptor 2C (pig); assay: NVS_GPCR_p5HT2C: NovaScreen (NVS) G Protein-Coupled Receptor Assay for pig Serotonin, 5-Hydroxytryptamine Receptor 2C (5HT2C) (AID 2283288)
How it was run: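 Radioligand displacement on membranes from pig choroid plexus, detected by filter scintillation counting after 1 h. Tested first at a single 25 uM in duplicate, then in concentration-response for actives; DMSO served as baseline.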

[2] = tested on: rat Adrenergic, Alpha 1B Receptor (Adra1B), gene 24173; assay: NVS_GPCR_rAdra1B: NovaScreen (NVS) G Protein-Coupled Receptor Assay for rat Adrenergic, Alpha 1B Receptor (Adra1B) (AID 2283297)
How it was run: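 Filter-binding radioligand competition on membranes from rat liver, read after 1 h by scintillation counting. Single-concentration duplicate screen at 25 uM, followed by concentration-response on actives, normalised to DMSO.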

[3] = tested on: rabbit Platelet Activating Factor Receptor (PAF), gene 100354046; assay: NVS_GPCR_rabPAF: NovaScreen (NVS) G Protein-Coupled Receptor Assay for rabbit Platelet Activating Factor Receptor (PAF) (AID 2283287)
How it was run: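 Rabbit platelet membrane preparation; radioligand displacement read by filter-based scintillation counting 1 h after dosing, loss of signal versus DMSO. Primary screen in duplicate at 25 uM, actives followed up in concentration series.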

[4] = target: rat Adrenergic, Alpha 1, Non-selective Receptor (Adra1), Adra1a (gene 29412) (UniProt P43140); assay: NVS_GPCR_rAdra1_NonSelective: NovaScreen (NVS) G Protein-Coupled Receptor Assay for rat Adrenergic, Alpha 1, Non-selective Receptor (Adra1) (AID 2283289)
How it was run: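 Chemicals first screened in duplicate at 25 uM, then actives tested in concentration series up to 50 uM. Binding measured as displacement of radioligand from rat forebrain membrane receptors, 1 h, filtration with scintillation readout; DMSO baseline.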

[5] = target: guinea pig Serotonin, 5-Hydroxytryptamine Receptor 4 (5HT4), HTR4 (gene 100135548) (UniProt O70528); assay: NVS_GPCR_g5HT4: NovaScreen (NVS) G Protein-Coupled Receptor Assay for guinea pig Serotonin, 5-Hydroxytryptamine Receptor 4 (5HT4) (AID 2283294)
How it was run: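 Compounds first screened in duplicate at 25 uM, actives followed up in concentration series. Binding measured as displacement of specific radioligand from guinea pig striatal membranes, 1 h, filter-based scintillation read-out versus DMSO baseline.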

[6] = target: rat Serotonin, 5-Hydroxytryptamine Receptor (5HT), Non-Selective Binding, Htr1a (gene 24473) (UniProt P19327); assay: NVS_GPCR_r5HT_NonSelective: NovaScreen (NVS) G Protein-Coupled Receptor Assay for rat Serotonin, 5-Hydroxytryptamine Receptor (5HT), Non-Selective Binding (AID 2283295)
How it was run: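 Rat cortex membrane preparation incubated 1 h with radioligand and test chemical; bound radioactivity counted after filtration. Screening began in duplicate at 25 uM with concentration-series follow-up; fitting relative to DMSO.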

[7] = target: rat Adrenergic, Alpha 1A Receptor (Adra1A), Adra1a (gene 29412) (UniProt P43140); assay: NVS_GPCR_rAdra1A: NovaScreen (NVS) G Protein-Coupled Receptor Assay for rat Adrenergic, Alpha 1A Receptor (Adra1A) (AID 2283296)
How it was run: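 Filter radiodetection after 1 h competitive binding on CEC-pretreated rat cortical membranes. Duplicate single-point screening at 25 uM; active chemicals retested across concentration series.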

[8] = target: guinea pig Bradykinin Receptor B2 (BK2), BDKRB2 (gene 100135486) (UniProt O70526); assay: NVS_GPCR_gBK2: NovaScreen (NVS) G Protein-Coupled Receptor Assay for guinea pig Bradykinin Receptor B2 (BK2) (AID 2283292)
How it was run: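 Guinea pig ileum membrane preparation incubated 1 h with radioligand and test chemical; bound counts measured after filtration. Primary duplicate screening at 25 uM, then singleton concentration series with a 50 uM top dose; DMSO as baseline.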

[9] = target: rat Adrenergic Receptor, Beta (Adrb), Non-selective Binding, Adrb1 (gene 24925) (UniProt P18090); assay: NVS_GPCR_rAdrb_NonSelective: NovaScreen (NVS) G Protein-Coupled Receptor Assay for rat Adrenergic Receptor, Beta (Adrb), Non-selective Binding (AID 2283298)
How it was run: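 Rat cortical membranes incubated 1 h with beta-adrenergic radioligand and test chemical; bound ligand measured by filtration and scintillation counting. Screen at 25 uM duplicate, then concentration series with 50 uM maximum; loss of signal versus DMSO.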

[10] = target: mouse Cholecystokinin, CCK2 Receptor (CCKB), Cckbr (gene 12426) (UniProt P56481); assay: NVS_GPCR_mCKKBCentral: NovaScreen (NVS) G Protein-Coupled Receptor Assay for mouse Cholecystokinin, CCK2 Receptor (CCKB) (AID 2283293)
How it was run: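 Mouse forebrain membrane preparation incubated 2 h with chemical and radioligand; bound radioactivity counted after filtration. Single-concentration duplicate screen at 25 uM, then concentration series to 50 uM max for hits, DMSO as baseline.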

guinea pig Serotonin, 5-Hydroxytryptamine Receptor 4 (5HT4), HTR4 (gene 100135548), sequence (O70528 whole entry, looked up): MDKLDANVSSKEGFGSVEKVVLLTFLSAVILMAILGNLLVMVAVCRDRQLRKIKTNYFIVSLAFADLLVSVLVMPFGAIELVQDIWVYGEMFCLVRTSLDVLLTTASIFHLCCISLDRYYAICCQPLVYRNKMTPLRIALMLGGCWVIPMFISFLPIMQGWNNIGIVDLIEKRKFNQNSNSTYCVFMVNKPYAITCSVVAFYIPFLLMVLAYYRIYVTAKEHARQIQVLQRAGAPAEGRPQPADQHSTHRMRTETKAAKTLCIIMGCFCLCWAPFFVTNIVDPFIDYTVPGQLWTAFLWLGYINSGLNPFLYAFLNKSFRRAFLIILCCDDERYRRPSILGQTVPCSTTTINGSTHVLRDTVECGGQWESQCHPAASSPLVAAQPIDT
mouse Cholecystokinin, CCK2 Receptor (CCKB), Cckbr (gene 12426), sequence (P56481 whole entry, looked up): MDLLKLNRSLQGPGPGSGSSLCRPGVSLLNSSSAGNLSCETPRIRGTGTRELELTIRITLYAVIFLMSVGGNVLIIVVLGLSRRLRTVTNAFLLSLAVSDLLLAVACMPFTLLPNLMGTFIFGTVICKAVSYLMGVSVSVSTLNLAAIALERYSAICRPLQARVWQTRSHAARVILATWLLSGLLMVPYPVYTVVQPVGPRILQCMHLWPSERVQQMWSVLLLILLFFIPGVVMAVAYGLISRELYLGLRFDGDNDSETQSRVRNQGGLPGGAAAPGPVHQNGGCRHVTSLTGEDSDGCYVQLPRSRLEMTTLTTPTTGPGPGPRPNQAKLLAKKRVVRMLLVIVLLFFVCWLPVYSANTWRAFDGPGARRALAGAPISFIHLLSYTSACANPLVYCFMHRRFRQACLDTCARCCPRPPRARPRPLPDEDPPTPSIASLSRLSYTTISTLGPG
rat Adrenergic, Alpha 1, Non-selective Receptor (Adra1), Adra1a (gene 29412), sequence (P43140 whole entry, looked up): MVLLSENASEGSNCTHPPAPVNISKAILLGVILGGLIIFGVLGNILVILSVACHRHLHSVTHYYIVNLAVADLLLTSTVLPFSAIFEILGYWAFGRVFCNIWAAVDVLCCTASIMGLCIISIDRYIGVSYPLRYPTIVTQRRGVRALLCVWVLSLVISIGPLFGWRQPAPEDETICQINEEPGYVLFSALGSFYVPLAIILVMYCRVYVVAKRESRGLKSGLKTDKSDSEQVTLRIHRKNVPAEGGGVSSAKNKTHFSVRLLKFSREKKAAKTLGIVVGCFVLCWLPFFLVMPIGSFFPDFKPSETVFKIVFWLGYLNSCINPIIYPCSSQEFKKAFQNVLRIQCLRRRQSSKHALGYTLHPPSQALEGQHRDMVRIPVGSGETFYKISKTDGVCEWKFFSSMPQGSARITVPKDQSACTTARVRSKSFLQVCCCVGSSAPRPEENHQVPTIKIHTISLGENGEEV
rat Adrenergic, Alpha 1A Receptor (Adra1A), Adra1a (gene 29412), sequence (P43140 whole entry, looked up): as above
rat Serotonin, 5-Hydroxytryptamine Receptor (5HT), Non-Selective Binding, Htr1a (gene 24473), sequence (P19327 whole entry, looked up): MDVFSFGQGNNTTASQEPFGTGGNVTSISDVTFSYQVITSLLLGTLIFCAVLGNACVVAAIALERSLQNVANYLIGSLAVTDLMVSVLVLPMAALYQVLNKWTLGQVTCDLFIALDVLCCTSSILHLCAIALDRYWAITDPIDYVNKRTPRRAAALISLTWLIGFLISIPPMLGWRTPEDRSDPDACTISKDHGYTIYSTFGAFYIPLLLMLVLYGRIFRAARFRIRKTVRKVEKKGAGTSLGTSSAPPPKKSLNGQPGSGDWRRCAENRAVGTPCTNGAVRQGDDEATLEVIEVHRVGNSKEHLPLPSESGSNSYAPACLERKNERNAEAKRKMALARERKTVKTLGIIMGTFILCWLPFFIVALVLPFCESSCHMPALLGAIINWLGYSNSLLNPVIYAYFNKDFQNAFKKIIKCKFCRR
guinea pig Bradykinin Receptor B2 (BK2), BDKRB2 (gene 100135486), sequence (O70526 whole entry, looked up): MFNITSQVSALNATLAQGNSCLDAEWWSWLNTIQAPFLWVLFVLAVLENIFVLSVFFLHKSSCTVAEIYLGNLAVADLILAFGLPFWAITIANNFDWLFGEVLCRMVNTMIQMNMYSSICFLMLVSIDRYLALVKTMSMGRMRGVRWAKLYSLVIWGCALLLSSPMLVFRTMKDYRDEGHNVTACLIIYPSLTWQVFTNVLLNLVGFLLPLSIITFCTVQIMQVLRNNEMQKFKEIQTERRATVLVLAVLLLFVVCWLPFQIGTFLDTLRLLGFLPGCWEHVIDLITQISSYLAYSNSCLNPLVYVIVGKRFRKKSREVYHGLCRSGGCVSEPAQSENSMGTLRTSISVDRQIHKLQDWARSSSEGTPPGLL
rat Adrenergic Receptor, Beta (Adrb), Non-selective Binding, Adrb1 (gene 24925), sequence (P18090 whole entry, looked up): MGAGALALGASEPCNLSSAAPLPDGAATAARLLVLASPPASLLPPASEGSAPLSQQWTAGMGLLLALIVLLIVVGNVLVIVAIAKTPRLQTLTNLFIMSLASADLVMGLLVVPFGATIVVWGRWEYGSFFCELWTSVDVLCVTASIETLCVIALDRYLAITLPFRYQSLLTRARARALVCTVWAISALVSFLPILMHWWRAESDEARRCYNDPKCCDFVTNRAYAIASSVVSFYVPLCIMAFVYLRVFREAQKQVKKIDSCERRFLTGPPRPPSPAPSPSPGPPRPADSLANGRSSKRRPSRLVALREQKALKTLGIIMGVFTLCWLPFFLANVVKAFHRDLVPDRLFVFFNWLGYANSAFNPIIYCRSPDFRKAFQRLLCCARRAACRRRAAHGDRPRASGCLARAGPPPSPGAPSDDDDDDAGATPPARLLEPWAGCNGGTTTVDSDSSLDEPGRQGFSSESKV

Structure (SMILES): CCCCOC(=O)c1ccc(O)cc1
- AC50 [1]: 25 µM (active)
- outcome [2]: inactive

Structure (SMILES): CCN(Cc1cccnc1)C(=O)c1cccc(Cl)c1[C@]1(C)C(=O)N(Cc2ccc(OC)cc2OC)c2ccc(Cl)cc21
- AC50 [3]: 1.68 µM (active)
- AC50 [4]: 11.4 µM (active)
- AC50 [5]: 15 µM (active)
- AC50 [6]: 17.4 µM (active)

Structure (SMILES): NCc1cccc(C2CCN(C(=O)c3ccc(C#Cc4ccccc4F)o3)CC2)c1
- AC50 [3]: 9.21 µM (active)
- AC50 [1]: 8.02 µM (active)
- AC50 [4]: 21.5 µM (active)
- AC50 [5]: 17.6 µM (active)
- AC50 [6]: 14.8 µM (active)
- outcome [7]: inactive
- AC50 [2]: 25 µM (active)

Structure (SMILES): c1ccc(C[n+]2cccc3ccccc32)cc1
- AC50 [4]: 11.7 µM (active)
- AC50 [7]: 11 µM (active)

Structure (SMILES): CN(C)C(=O)C1(N2CCCCC2)CCN(CC[C@@]2(c3ccc(Cl)c(Cl)c3)CN(C(=O)c3ccccc3)CCO2)CC1
- AC50 [1]: 1.18 µM (active)
- AC50 [8]: 14 µM (active)
- AC50 [5]: 23.6 µM (active)
- AC50 [6]: 1.71 µM (active)
- AC50 [7]: 10.1 µM (active)
- AC50 [2]: 5.65 µM (active)
- AC50 [9]: 6.63 µM (active)

Structure (SMILES): CCCC(=O)OCCC(C)C
- outcome [10]: inactive

Structure (SMILES): CCCCCCCCCCCC[N+](C)(C)C
- AC50 [3]: 9.15 µM (active)
- AC50 [1]: 25 µM (active)
- AC50 [5]: 17.9 µM (active)

Structure (SMILES): CC[C@@H]1C[C@H](N(Cc2cc(C(F)(F)F)cc(C(F)(F)F)c2)C(C)=O)c2cc(C(F)(F)F)ccc2N1C(=O)OC(C)C
- outcome [3]: inactive

Structure (SMILES): CCN(CC)C(=O)c1cc(S(=O)(=O)Cc2ccccc2)c(N2CCC(c3ccccc3)CC2)cc1N(CC)CCN(C)C
- AC50 [3]: 10.2 µM (active)
- AC50 [1]: 7.94 µM (active)
- AC50 [6]: 11.3 µM (active)
- AC50 [7]: 17.8 µM (active)
- AC50 [2]: 6.1 µM (active)

Structure (SMILES): CCOC(=O)O[C@H](C)OC(=O)c1ccc2c(c1)cc(C(=O)NC1CCN(C(C)C)CC1)n2Cc1cc(-c2ccc(Cl)s2)on1
- AC50 [3]: 17.3 µM (active)
- AC50 [1]: 21.3 µM (active)
- AC50 [4]: 33.1 µM (active)
- AC50 [5]: 23.6 µM (active)
- AC50 [6]: 11.1 µM (active)

Structure (SMILES): O=c1[nH]sc2ccccc12
- AC50 [5]: 33.7 µM (active)

Structure (SMILES): CC/C(=C(/CC)c1ccc(O)cc1)c1ccc(O)cc1
- AC50 [1]: 22.1 µM (active)
- outcome [4]: inactive
- AC50 [10]: 37.9 µM (active)
- AC50 [5]: 39.4 µM (active)

Structure (SMILES): Cc1oc2c(NC(=O)c3c(Cl)cccc3Cl)cccc2c1C(C)(C)O
- AC50 [3]: 5.98 µM (active)

Structure (SMILES): Oc1ccc2ccccc2c1
- AC50 [1]: 9.86 µM (active)

Structure (SMILES): CN(C)c1ccc(C(=C2C=CC(=[N+](C)C)C=C2)c2ccc(N(C)C)cc2)cc1
- AC50 [1]: 18.5 µM (active)
- AC50 [4]: 4.81 µM (active)
- AC50 [8]: 12.3 µM (active)
- AC50 [10]: 10.3 µM (active)
- AC50 [5]: 7.22 µM (active)
- AC50 [6]: 25 µM (active)
- AC50 [7]: 20.9 µM (active)
- AC50 [9]: 17.3 µM (active)

Structure (SMILES): CN(C[C@@H](CC[N+]12CCC(C3CCCCC3)(CC1)CC2)c1ccc(Cl)c(Cl)c1)C(=O)c1cc(C(F)(F)F)cc(C(F)(F)F)c1
- AC50 [1]: 25 µM (active)
- AC50 [5]: 8.02 µM (active)

Structure (SMILES): Cc1cc(F)ccc1-c1cc(N2CC[C@@H](O)[C@H]2CO)ncc1N(C)C(=O)C(C)(C)c1cc(C(F)(F)F)cc(C(F)(F)F)c1
- AC50 [3]: 1.38 µM (active)
- AC50 [4]: 20.4 µM (active)

Structure (SMILES): Clc1cc(Cl)c2c(c1)N=C1CCCCCN1C2
- AC50 [4]: 6.44 µM (active)
- AC50 [5]: 5.45 µM (active)
- AC50 [7]: 3.54 µM (active)
- AC50 [2]: 5.42 µM (active)

Structure (SMILES): c1ccc2n[nH]nc2c1
- outcome [1]: inactive

Structure (SMILES): O=c1c(-c2ccc(O)cc2)coc2cc(O)cc(O)c12
- outcome [4]: inactive

Structure (SMILES): Cc1cc2c(cc1C(F)(F)F)N(C(=O)Nc1ccc(Oc3cccnc3C)nc1)CC2
- AC50 [1]: 0.00211 µM (active)
- AC50 [5]: 5.92 µM (active)
- AC50 [6]: 0.43 µM (active)

Structure (SMILES): CC(C)(C)c1cc(/C=C2\SC(N)=NC2=O)cc(C(C)(C)C)c1O
- outcome [1]: inactive

Structure (SMILES): C[C@]12CC[C@@H]3c4ccc(O)cc4CC[C@H]3[C@@H]1CCC2=O
- outcome [5]: inactive

Structure (SMILES): Clc1ccccc1C(c1ccccc1)(c1ccccc1)n1ccnc1
- AC50 [3]: 0.621 µM (active)
